Measured values reported in PubChem BioAssay (NCI).
Several values for one entry are separate records, joined by “and”; a condition that tells them apart may be missing. Equal entries are not always repeated. The panel holds about 79,000 compounds, 15% with a hit somewhere; the sample as a whole holds those more often. Where a structure was tested more than once in an assay, its records may differ in their call. Activity calls are given as the source filed them. Cut-off read from the data, not from the text of the source: active = growth inhibition above about 70%; inactive = the rest.

Tests used:
[1] = NCI Yeast Anticancer Drug Screen. Data for the rad50 strain (AID 155);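 note: 0% = growth of vehicle-only cultures of the same strain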; conditions: S. cerevisiae rad50 strain growth inhibition, stronger effect = higher value
In short: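 A DNA repair-deficient yeast mutant serves as the test organism; compound-induced growth inhibition is calculated against vehicle-treated cells.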

[2] = NCI Yeast Anticancer Drug Screen. Data for the mec2-1 strain (AID 157); conditions: S. cerevisiae mec2-1 strain, stronger effect = higher value
In short: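 Readout is yeast growth inhibition, normalised to vehicle-treated controls, in the mec2-1 strain exposed to compound.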

[3] = NCI Yeast Anticancer Drug Screen. Data for the sgs1 mgt1 strain (AID 161);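 note: 0% = growth of cultures given vehicle only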; conditions: S. cerevisiae sgs1 mgt1 strain, stronger effect = higher value
In short: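 Growth of a repair-deficient yeast mutant was monitored after compound treatment and expressed as inhibition relative to vehicle-treated cultures.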

[4] = NCI Yeast Anticancer Drug Screen. Data for the cln2 rad14 strain (AID 165);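 note: 0% = growth equal to vehicle treated cultures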; conditions: S. cerevisiae cln2 rad14 strain, stronger effect = higher value
In short: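 Relative to vehicle controls, growth inhibition of compound-treated cln2 rad14 yeast was recorded.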

[5] = NCI Yeast Anticancer Drug Screen. Data for the bub3 strain (AID 167); conditions: S. cerevisiae bub3 mutant strain, stronger effect = higher value
In short: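 Inhibition values come from growth of compound-treated mutant yeast normalised to vehicle-treated controls.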

[6] = NCI Yeast Anticancer Drug Screen. Data for the mlh1 rad18 strain (AID 175); conditions: S. cerevisiae mlh1 rad18 strain growth inhibition, stronger effect = higher value
In short: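 Test agents were incubated with a yeast strain of defined genotype (DNA damage repair defect). Inhibition of growth was derived by comparison with vehicle-exposed cultures.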

[7] = at 5.0 µM (retest, dose inferred, filed as 0.5)
[8] = at 50.0 µM (retest, dose inferred, filed as 5.0)

SMILES | growth inhibition [1, 7] | growth inhibition [1, 8] | growth inhibition ([1]; at 50.0 µM) | growth inhibition [2, 7] | growth inhibition [2, 8] | growth inhibition ([2]; at 50.0 µM) | growth inhibition [3, 7] | growth inhibition [3, 8] | growth inhibition ([3]; at 50.0 µM) | growth inhibition [4, 7] | growth inhibition [4, 8] | growth inhibition ([4]; at 50.0 µM) | growth inhibition [5, 7] | growth inhibition [5, 8] | growth inhibition ([5]; at 50.0 µM) | growth inhibition [6, 7] | growth inhibition [6, 8] | growth inhibition ([6]; at 50.0 µM)
CCN(CC)CCOc1ccc2c(C)c(-c3ccccc3)c(=O)oc2c1 | 0% (inactive) | 23% (inactive) | 62% (inactive) | -3% (inactive) | 34% (inactive) | 3% (inactive) | 10% (inactive) | 38% (inactive) | 34.8% (inactive) | -5% (inactive) | 18% (inactive) | -44.8% (inactive) | -4% (inactive) | 27% (inactive) | 60.8% (inactive) | 2% (inactive) | 30% (inactive) | 21.1% (inactive)
OC(CN1CCCC2CCCCC21)c1cc2ccccc2c2ccccc12 (stereo not given) | 0% (inactive) and -2% (inactive) | 97% (active) and 99% (active) | 98.7% (active) and 98.5% (active) | 20% (inactive) and -4% (inactive) | 80% (active) and 99% (active) | 98.4% (active) | -21% (inactive) and -6% (inactive) | 98% (active) and 99% (active) | 98.9% (active) and 98% (active) | -2% (inactive) | 94% (active) and 99% (active) | 99% (active) and 98.2% (active) | 0% (inactive) and -3% (inactive) | 91% (active) and 99% (active) | 99.2% (active) and 99% (active) | 13% (inactive) and 2% (inactive) | 99% (active) | 99.2% (active) and 99% (active)
CSCCC(NS(=O)(=O)Cc1ccccc1)C(=O)NNc1ccccc1 (stereo not given) | -4% (inactive) and 18% (inactive) | 44% (inactive) and 71% (active) | 72% (active) and 51.2% (inactive) | 0% (inactive) and 2% (inactive) | 30% (inactive) and 34% (inactive) | 30.7% (inactive) and 41.2% (inactive) | -12% (inactive) and 10% (inactive) | 65% (inactive) and 58% (inactive) | 55.9% (inactive) and 63.3% (inactive) | 14% (inactive) and 5% (inactive) | 44% (inactive) and 60% (inactive) | 56.4% (inactive) and 40.1% (inactive) | 2% (inactive) and 16% (inactive) | 42% (inactive) and 93% (active) | 46.6% (inactive) and 73.8% (active) | 33% (inactive) and 18% (inactive) | 79% (active) and 65% (inactive) | 76.9% (active) and 76.8% (active)
Clc1c(C(Cl)(Cl)Cl)nsc1N1CCCCC1 | 17% (inactive) | 58% (inactive) | 50.6% (inactive) | 16% (inactive) | 51% (inactive) | 23.1% (inactive) | -3% (inactive) | 39% (inactive) | 33.1% (inactive) | 17% (inactive) | 10% (inactive) | 28% (inactive) | 1% (inactive) | 18% (inactive) | 51.4% (inactive) | 18% (inactive) | 84% (active) | 46.7% (inactive)
O=C1OC(c2ccc(O)cc2)(c2ccc(O)cc2)c2cccc3cccc1c23 | 25% (inactive) | 99% (active) | 99% (active) | 11% (inactive) | 99% (active) | 99.2% (active) | 17% (inactive) | 99% (active) | 99% (active) | 14% (inactive) | 99% (active) | 98.9% (active) | 11% (inactive) | 99% (active) | 99% (active) | 23% (inactive) | 99% (active) | 98.3% (active)
Nc1nc(Cl)cc(NCCCCCCCCCCNc2cc(Cl)nc(N)n2)n1 | -4% (inactive) | 96% (active) | 28.9% (inactive) | 3% (inactive) | 100% (active) | 19.1% (inactive) | -1% (inactive) | 100% (active) | 0.05% (inactive) | 10% (inactive) | 99% (active) | 52.1% (inactive) | -7% (inactive) | 99% (active) | 18.8% (inactive) | 14% (inactive) | 99% (active) | 33% (inactive)
Cc1ccc(S(=O)(=O)N/N=C2/C(=O)c3cccc4cccc2c34)cc1 | 6% (inactive) | 74% (active) | 64.5% (inactive) | -15% (inactive) | 64% (inactive) | 12.8% (inactive) | 10% (inactive) | 76% (active) | 55.8% (inactive) | 2% (inactive) | 39% (inactive) | 30.5% (inactive) | 0% (inactive) | 55% (inactive) | 0.25% (inactive) | 33% (inactive) | 92% (active) | 24.8% (inactive)
CC(=O)Nc1c(Cl)c(Cl)c2c(c1Cl)Cc1cc(Cl)ccc1-2 | 99% (active) | 99% (active) | 98.2% (active) | 99% (active) | 99% (active) | 98% (active) | 99% (active) | 49% (inactive) | 96.1% (active) | 97% (active) | 99% (active) | 95.5% (active) | 99% (active) | 99% (active) | 98.3% (active) | 99% (active) | 99% (active) | 98.5% (active)
O=C1C=C(O)c2ccccc2C1=O.[Ag] | 99% (active) | 99% (active) | 88.8% (active) and 99.5% (active) | 100% (active) | 99% (active) | 75% (active) and 99.5% (active) | 99% (active) | 99% (active) | 96.4% (active) and 99.4% (active) | 100% (active) | 99% (active) | 66.2% (inactive) and 99% (active) | 99% (active) | 99% (active) | 86.3% (active) and 99.3% (active) | 99% (active) | 99% (active) | 87.5% (active) and 99.2% (active)
CC[N+](CC)=c1ccc2nc3c(cc(N)c4ccccc43)oc-2c1 | -8% (inactive) | 42% (inactive) | 71.5% (active) and -20.9% (inactive) | -1% (inactive) | 39% (inactive) | 52.5% (inactive) and -17.7% (inactive) | -9% (inactive) | 42% (inactive) | 38.1% (inactive) | -14% (inactive) | 7% (inactive) | 38% (inactive) | -4% (inactive) | 19% (inactive) | 63% (inactive) | -6% (inactive) | 27% (inactive) | 68.8% (inactive) and -28.9% (inactive)
c1ccc(N=c2cnc3c(ccc4ccccc43)o2)cc1 | 97% (active) | 93% (active) | 93.5% (active) | 97% (active) | 96% (active) | 95.5% (active) | 96% (active) | 95% (active) | 94.2% (active) | 99% (active) | 98% (active) | 98.6% (active) | 64% (inactive) | 84% (active) | 79.2% (active) | 97% (active) | 96% (active) | 96.8% (active)
CCOc1ccc2ccccc2c1C(Cc1ccc(Cl)cc1)NCCO (stereo not given) | -1% (inactive) | -1% (inactive) | 89.3% (active) | -2% (inactive) | 6% (inactive) | 93.5% (active) | -21% (inactive) | 2% (inactive) | 94.3% (active) | 1% (inactive) | -7% (inactive) | 98.6% (active) | -2% (inactive) | -3% (inactive) | 94.7% (active) | 1% (inactive) | 22% (inactive) | 98.5% (active)
COc1c(CBr)c(CBr)c(OC)c2c1C(=O)c1ccccc1C2=O | 33% (inactive) | 99% (active) | 87.2% (active) | 14% (inactive) | 99% (active) | 63.8% (inactive) | 23% (inactive) | 99% (active) | 86.7% (active) | 2% (inactive) | 99% (active) | 41% (inactive) | 9% (inactive) | 99% (active) | 64.2% (inactive) | 19% (inactive) | 99% (active) | 92.8% (active)
Cc1ncc(C[n+]2cccc(CCO)c2C)c(N)n1 | 4% (inactive) and 16% (inactive) | 31% (inactive) and 48% (inactive) | 55.7% (inactive) and 46.5% (inactive) | 19% (inactive) and 11% (inactive) | 60% (inactive) and 49% (inactive) | 40.5% (inactive) and 38% (inactive) | -15% (inactive) and 10% (inactive) | 62% (inactive) and 68% (inactive) | 87.5% (active) and 64% (inactive) | 1% (inactive) and 9% (inactive) | 24% (inactive) and 18% (inactive) | 58.1% (inactive) and 24.5% (inactive) | -4% (inactive) and 5% (inactive) | 14% (inactive) and 36% (inactive) | 8.65% (inactive) and 29.9% (inactive) | 10% (inactive) and 15% (inactive) | 63% (inactive) and 48% (inactive) | 72% (active) and 71.2% (active)
c1ccc(-c2[nH]c3ccccc3c2-c2ccccn2)cc1 | 3% (inactive) | 8% (inactive) | 91.8% (active) | -2% (inactive) | -2% (inactive) | 99.3% (active) | 4% (inactive) | 23% (inactive) | 95.6% (active) | 4% (inactive) | 8% (inactive) | 99.1% (active) | 0% (inactive) | 2% (inactive) | 98.7% (active) | 5% (inactive) | 13% (inactive) | 98.8% (active)
